Screening results (PubChem)
Rows were chosen to be rich in hits. Some 2.5% of all compounds tested hit in one or more screens of this group.
D2 ag-1 = human D2 receptor agonism in beta-arrestin assay; activation, % (no concentration beside the values); DiscoveRx PathHunter D2 beta-arrestin, luminescence, 90 min; 100% = 57 uM dopamine signal; 360,000 tested, 0.084% active; P14416; in the data active means activation above about 40%; inconclusive means between about 15% and that limit
Target sequence (P14416 whole entry, looked up): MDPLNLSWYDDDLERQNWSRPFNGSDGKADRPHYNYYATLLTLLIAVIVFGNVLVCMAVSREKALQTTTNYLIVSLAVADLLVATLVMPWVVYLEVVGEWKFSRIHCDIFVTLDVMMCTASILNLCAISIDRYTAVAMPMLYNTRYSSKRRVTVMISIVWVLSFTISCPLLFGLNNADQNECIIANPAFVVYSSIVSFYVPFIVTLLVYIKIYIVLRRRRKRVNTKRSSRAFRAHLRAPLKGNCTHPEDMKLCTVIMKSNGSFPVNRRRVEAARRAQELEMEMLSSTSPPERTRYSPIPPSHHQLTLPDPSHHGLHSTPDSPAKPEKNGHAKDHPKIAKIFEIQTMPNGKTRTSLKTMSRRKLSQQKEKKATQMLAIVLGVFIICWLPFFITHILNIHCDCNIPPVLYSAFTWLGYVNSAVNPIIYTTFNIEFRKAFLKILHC
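Agonist mode: compounds alone added to overnight-plated D2 PathHunter cells for 90 min at 37 C, with 57 uM final dopamine (EC100) defining full response. Beta-arrestin recruitment detected by chemiluminescent reagent, read after 1 h at ambient temperature.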
D2 ag-2 = agonists of human D2 dopamine receptor; activation, % at 2 µM; AID 485358; HEK293 T-REx D2 cells, calcium flux agonist mode; 340,000 tested, 0.53% active; P14416;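 active means activation over 3 SD above normal in the single-dose calcium agonist read, cut at about 30% in these data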; further: 0% is about no effect
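Agonism scored from kinetic calcium signal (1 read/sec, 180 s) following compound pin transfer, after a 10 s baseline. Cells: HEK293 Trex line expressing inducible D2 receptor coupled to calcium, dye-loaded after overnight culture at 30 C.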
Anesthetic bind = binds horse apoferritin like a general anesthetic; P02791; apoferritin/1-aminoanthracene competitive binding, fluorescence; Potency, µM (highest dose often 77.5 µM), for the others: at the top dose activity change, negative = displacement, usual class: inhibitors; 350,000 tested, 0.074% active; AID 485281; active means well fitted inhibition curve with a large enough effect; inconclusive means small, poorly fitted or top-dose-only effect; inactive means no such curve, though single readings can be large or run the other way; further: potency means the concentration at half of the fitted maximal effect; on the % scale 0 is the no-effect control and ±100 the full control effect; nearly all actives have a fitted effect of over 20% in size
Target sequence (P02791 2-175 limits assumed): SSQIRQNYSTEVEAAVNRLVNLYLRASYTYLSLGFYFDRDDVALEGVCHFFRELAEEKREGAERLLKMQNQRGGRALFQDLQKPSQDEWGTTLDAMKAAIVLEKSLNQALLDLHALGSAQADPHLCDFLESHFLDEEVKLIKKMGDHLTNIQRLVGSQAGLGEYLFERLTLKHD
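Probe: 1-aminoanthracene (50% saturated, PBS). Protein: horse-spleen apoferritin, 10 uM. Incubation: 10 min, room temperature. Detection: 380 nm excitation, 535 nm emission. Analysis: normalized response, four-parameter Hill.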
D2 PAM-1 = positively modulates the human D2 dopamine receptor allosterically | P14416 | HEK293 T-REx D2, calcium flux, EC20 dopamine potentiation | potentiation, % at 10 µM | 340,000 tested, 0.34% active | AID 485347;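 active means potentiation over 3 SD above the plate norm, cut at about 30% in these data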; further: 0% is about no effect
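Potentiation of an EC20 dopamine calcium response measured kinetically over 180 s, after a preceding 180 s compound-only read flagging agonists. Cells: inducible Hek293 Trex D2 line, 4000/well, cultured overnight at 30 C before dye loading.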
D2 PAM-2 = potentiates the human D2 dopamine receptor allosterically. AID 624464. 360,000 tested, 0.23% active. DiscoveRx D2 beta-arrestin cells, luminescence, 90 min; 100% = 57 uM dopamine signal. potentiation, % (concentration not given with the values); in the data active means potentiation above about 50%; inconclusive means mostly about 30% to 49%
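D2 cells co-treated with compound plus 50 nM dopamine (EC20) for 90 min at 37 deg C to detect potentiation. Beta-arrestin recruitment was read as enzyme-fragment luminescence after 1 h at ambient temperature. Full response was set by 57 uM dopamine.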
D2 antag = antagonizes the human D2 dopamine receptor. 340,000 tested, 2% active. inhibition, % at 10 µM. HEK293 TREx D2 cells, calcium flux, dopamine EC80. AID 485344; in the data active means inhibition above about 30%; inactive means below that, where a call was filed; further: 0% is about no effect
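Tetracycline-induced HEK293 TREx cells expressing D2 receptor forced-coupled to calcium signalling, loaded with no-wash calcium dye. Compounds added and calcium flux read 180 s, then dopamine added at EC80 and read a further 180 s.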
* marks the source's active call; other numbers are inactive results; ? = inconclusive; nt = no result shown.

SMILES	D2 ag-1	D2 ag-2	Anesthetic bind	D2 PAM-1	D2 PAM-2	D2 antag
CCc1cccc(CC)c1NC(=O)c1ccccc1	-4	-1	-2%	5	-3	21
O=C(Cn1cc(C(=O)COc2ccccc2)c2ccccc21)NCc1ccco1	-1	1	-20%	2	6	17
CC1=C(C(=O)OCc2ccc3c(c2)OCO3)C(c2ccccc2)NC(=O)N1 (configuration not stated)	?	1	-22%	6	53*	45*
CC(C)Oc1cccc(NC(=O)c2cnccc2C(F)(F)F)c1	-4	0	-14%	8	-17	22
O=C(COc1ccc(Br)cc1)Nc1ccc2c(c1)C(=O)NC2=O	-3	0	-1%	-15	-9	33*
COc1ccc(C2N(S(=O)(=O)c3ccc(C)cc3)CCN2S(=O)(=O)c2ccc(C)cc2)cc1	0	1	34%	-4	-13	36*
CN1CCN(C2=Nc3ccccc3Sc3ccc(Cl)cc32)CC1	nt	nt	-6%	nt	nt	nt
COc1ccc(OC)c(NC(=O)CN2C(=O)CSc3ccc(S(=O)(=O)N4CCCC4)cc32)c1	-5	0	-13%	33*	-2	-10
C=CCc1ccc(OCCCCN2CC(C)CC(C)C2)c(OC)c1 (configuration not stated)	-5	0	-16%	-16	-6	39*
Cc1nc(N2CCCC2)ncc1C(=O)NCc1ccccc1Cl	nt	1	3%	2	nt	nt
Cc1sc2nc(SCc3nc(-c4ccccc4)no3)n(-c3ccccc3)c(=O)c2c1C	-3	0	-1%	34*	5	9
Cc1nnc(Sc2nc3c(c(=O)[nH]c(=O)n3C)n2CCc2ccccc2)s1	5	-1	-4%	2	-1	50*
CCOc1ccc(NC(=O)Cn2cc(C(=O)CC)c3ccccc32)cc1	-1	1	-7%	5	-14	0
C=CCn1c(CCNC(=O)c2cccs2)nnc1SCC(=O)Nc1cccc(C(C)=O)c1	-1	0	-14%	7	-21	34*
C=CCn1c(SCC(=O)Nc2ccc(OC)cc2)nc2c([nH]c3ccccc32)c1=O	0	1	6%	11	0	33*
COC(=O)c1[nH]c(C)c(/C(O)=C2\C(=O)C(=O)N(CCN(C)C)C2c2cccc(OC)c2OC)c1C (configuration not stated)	-1	0	7%	0	-8	-6
Cc1ccc(CNC(=O)CC(C)S(=O)(=O)c2ccc3c(c2)NC(=O)CS3)o1 (configuration not stated)	5	-1	-8%	-10	-15	-12
O=C(CN1CCc2ccccc21)NC(=O)NC1CCCCC1	-3	-1	-24%	-16	-13	33*
Cc1ccc(C2SCC(=O)N2Cc2cn3ccsc3n2)o1 (configuration not stated)	-2	0	-11%	-4	-14	-2
Oc1ccccc1N1CCN(c2ncnc3scc(-c4ccccc4)c23)CC1	5	9	-11%	33*	10	-1
CNCCCN1c2ccccc2CCc2ccccc21	-1	2	-9%	-23	-28	39*
CC(NS(=O)(=O)c1ccc(F)cc1)C(=O)NCc1ccncc1 (configuration not stated)	-4	nt	5%	nt	-40	nt
COc1ccc(NC(=O)N(C)C[C@H]2Oc3c(NS(=O)(=O)c4ccc(F)cc4)cccc3C(=O)N([C@H](C)CO)C[C@@H]2C)cc1	-3	nt	nt	nt	-2	nt
CN(C)c1ccc(CNC(=O)CCCN2C(=O)c3cccnc3Oc3ccc(Cl)cc32)cc1	nt	-2	-12%	nt	nt	nt
C=Cc1ccc(Cn2nc(-c3ccc(C)cc3)ccc2=O)cc1	1	1	16µM*	-2	7	-27
SMILES	D2 ag-1	D2 ag-2	Anesthetic bind	D2 PAM-1	D2 PAM-2	D2 antag
Cc1cc(OCC(=O)O/N=C(\N)Cc2cccs2)ccc1Br	2	0	4%	2	-2	49*
O=C(CC12CC3CC(CC(C3)C1)C2)NCC(c1ccc(F)cc1)N1CCOCC1 (configuration not stated)	1	3	-6%	3	-4	40*
CC(=O)c1nn(-c2ccccc2)cc1C(=O)c1ccc(Br)cc1	-19	nt	-4%	nt	-4	nt
O=C(COc1ccccc1)Nc1nnc(C23CC4CC(CC(C4)C2)C3)s1	-7	-1	-7%	-3	1	6
O=C(Nc1ccccc1C(F)(F)F)N1CCC(N2CCCCC2)CC1	-4	1	-9%	9	-9	-2
Cc1ccc(O)c(NS(=O)(=O)c2cccc3nsnc23)c1	-2	0	-7%	14	5	2
Cc1cc(C)nc(N/N=C/c2cccc([N+](=O)[O-])c2)n1	0	2	1%	0	-3	2
CC(C)CC(OC(=O)c1nsc(Cl)c1Cl)C(=O)NC1CCCC1 (configuration not stated)	-3	-1	0%	1	-3	69*
O=C(NCC(O)c1ccc([N+](=O)[O-])cc1)Nc1ccccc1 (configuration not stated)	-3	0	1%	0	-12	6
Cc1ccc(C)c(S(=O)(=O)N2CCN(c3ncccn3)CC2)c1	3	nt	-10%	4	-6	nt
CC1CCCN(S(=O)(=O)c2ccc(C(=O)Nc3nnc(-c4ccccn4)o3)cc2)C1 (configuration not stated)	2	0	-1%	10	-8	35*
CN(c1ccc(C(=O)Nc2ccc(CC#N)cc2)cc1)S(C)(=O)=O	-3	0	-5%	4	0	41*
S=C(Nc1ccc2c(c1)OCCO2)Nc1ccccc1Cl	-1	-1	-10%	1	-11	-2
Cc1ccc(C(O)c2ncc(-c3cccc4ccccc34)[nH]2)c(C)c1 (configuration not stated)	1	nt	nt	nt	-8	nt
C/C(N)=C(/C#N)C(=O)COC(=O)CSc1ccccc1	0	1	-23%	5	-3	18
COC(=O)c1noc(-c2ccc(OC)cc2)n1	3	0	-5%	2	-8	11
CN(C)CCCN1c2ccccc2CCc2ccc(Cl)cc21	1	2	-7%	-29	-23	89*
COCCN(C(=O)COc1ccccc1)c1nnc(-c2cccnc2)s1	1	0	-10%	-1	28	-7
N#Cc1ccccc1NC(=O)COC(=O)COc1ccccc1[N+](=O)[O-]	0	0	-3%	4	-1	-17
CCOC(=O)c1sc(/N=C/c2c(O)ccc3ccccc23)cc1C	-2	-1	-2%	1	-15	31*
Cc1ccc(S(=O)(=O)N(C)C)cc1NC(=O)CCCNC(=O)c1ccc(Cl)cc1	-2	-1	-11%	-43	-20	41*
O=C1Nc2ccccc2CCc2ccccc21	2	0	nt	-2	0	36*
